Experimental data taken from PubChem BioAssay (NCI).
About 83,000 compounds went through this panel and 20% of them were active in at least one assay; those are over-represented in the sample as a whole.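 Values shown are percent growth following 48 h exposure of cells in 96-well plates to a single concentration of compound; below 10 was considered active.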 The source made the active and inactive calls.

Experiments:
Assay in all cases: NCI-60 one-dose screen, 48 h (100 = growth as untreated, 0 = no growth, -100 = all killed)
Conditions in all cases: 10 µM unless noted
[1] = system: SK-MEL-2 melanoma
[2] = system: EKVX NSCLC
[3] = system: SN12C renal
[4] = system: UO-31 renal
[5] = system: TK-10 renal
[6] = system: ACHN renal
[7] = system: CAKI-1 renal
[8] = system: A498 renal
[9] = system: CCRF-CEM leukemia
[10] = system: MOLT-4 leukemia

Measured: growth

O=CNc1ccc2c(c1)Cc1cc([N+](=O)[O-])ccc1-2
inactive: [1] 19.2% | [2] 36% | [3] 38.9% | [4] 33.3% | [5] 37.6% | [6] 56.6% | [7] 29.9% | [8] 39.2% | [9] 20.9% | [10] 29.7%

Cc1c2oc3c(C)ccc(C(=O)OC(C)C4NC(=O)C(C(C)C)N(C)C(=O)CN(C)C(=O)C5CCCN5C(=O)C(C(C)C)NC4=O)c3nc-2c(C(=O)OC(C)C2NC(=O)C(C(C)C)N(C)C(=O)CN(C)C(=O)C3CCCN3C(=O)C(C(C)C)NC2=O)c(N)c1=O (stereo unspecified)
active: [1] -64.8% | [2] 5.92% | [3] 7.77% | [4] -8.49% | [5] -7.83% | [6] 1.27% | [7] 3.24% | [8] -75.4%
inactive: [9] 18.4%

O=C(O)c1ccc(CNS(=O)(=O)c2ccc3ccccc3c2)cc1
inactive: [2] 111% | [3] 100% | [4] 94.7% | [5] 109% | [6] 101% | [7] 112% | [8] 102% | [9] 117% | [10] 84.1%
active: [1] 0.434%

Oc1ccc(/C=N/Nc2nc3ccccc3s2)c(O)c1
inactive: [1] 24% | [2] 43.2% | [3] 49.9% | [4] 10.2% | [5] 22.9% | [6] 23.2% | [7] 12.3% | [8] 77.9% | [9] 27.1%

O=C(c1ccc(N2CCOCC2)cc1[N+](=O)[O-])N1CCOCC1
inactive: [1] 17.9% | [2] 18.9% | [3] 145% | [4] 99.4% | [5] 116% | [6] 100% | [7] 20.1% | [8] 104% | [9] 104% | [10] 116%

COc1ccc(NS(=O)(=O)N2CCCCC2)cc1
inactive: [1] 99.1% | [2] 115% | [3] 93% | [4] 76.4% | [5] 102% | [6] 104% | [7] 103% | [8] 80% | [9] 89.6% | [10] 99.8%

COc1cc(/C=N/NC(=O)c2ccc(C(F)(F)F)nc2Nc2cc(Cl)ccc2C)cc(OC)c1OC
inactive: [1] 88.8% | [2] 93.6% | [3] 93.9% | [4] 103% | [5] 119% | [6] 104% | [7] 77.5% | [8] 100% | [9] 51.5% | [10] 61.8%

O=C(Nc1cccc(Cl)c1)Nc1cccc(Cl)c1
inactive: [1] 114% | [2] 72.5% | [3] 85.2% | [4] 72.7% | [5] 74.3% | [6] 59.2% | [7] 78.2% | [8] 59.5% | [9] 38.8%

COc1cc(NC(=O)NCc2ccco2)ccc1-c1ccc(NC(=O)NCc2ccco2)cc1OC
inactive: [1] 76.3% | [2] 73% | [3] 69.4% | [4] 73.4% | [5] 37.7% | [6] 60.2% | [7] 105% | [8] 65.8% | [9] 61.3% | [10] 62.5%

c1ccc(-c2oc(-c3ccccc3)c3ccccc23)cc1
inactive: [1] 104% | [2] 92.1% | [3] 104% | [4] 110% | [5] 114% | [6] 104% | [7] 74.7% | [8] 98.9% | [9] 85.5% | [10] 95.7%

COC(=O)[C@H]1[C@H]2C[C@@H]3c4[nH]c5cc(OC)ccc5c4CCN3C[C@H]2C[C@@H](OC(=O)/C=C/c2cc(OC)c(OC)c(OC)c2)[C@@H]1OC
inactive: [1] 66.2% | [2] 90.4% | [3] 63.3% | [4] 69.2% | [5] 46.4% | [6] 68.5% | [7] 30.9% | [8] 81.7%
active: [9] 5.36% | [10] 8.49%

CCCCCN1C(=O)CCC1=O
active: [9] -52.3%
inactive: [1] 103% | [2] 98.9% | [3] 101% | [4] 85.8% | [5] 106% | [6] 104% | [7] 91.8% | [8] 106% | [10] 110%

CC[C@@H](C)/C=C(C)/C=C/C(O)=C1\C(=O)N[C@@H](Cc2ccc(OC(=O)[C@@](OC)(c3ccccc3)C(F)(F)F)cc2)C1=O
inactive: [1] 80.2% | [2] 54.1% | [3] 86.5% | [4] 70.9% | [5] 96.8% | [6] 103% | [7] 30.5% | [8] 64.7% | [9] 29.7%

COc1ccc2cc(C3=CC(=O)CCC3)ccc2c1
active: [8] -87.9%
inactive: [1] 92.7% | [2] 99.1% | [3] 97.2% | [4] 92.4% | [5] 100% | [6] 107% | [7] 102% | [9] 90.9% | [10] 92.9%
